Compound activity from PubChem.
KB-3-1 tox: qHTS assay for MDR1-selective chemotherapeutics: Primary screen using the parental adenocarcinoma cell KB-3-1; KB-3-1 viability, CellTiter-Glo ATP luminescence, 72 h; Potency, µM (series often up to 46.1 µM), actives largely listed as cytotoxic; 400,000 tested, 1.4% active; AID 1347075, 2019; also: nearly all actives have a fitted effect of over 60% in size
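Using CellTiter-Glo luminescence, growth of non-resistant KB-3-1 adenocarcinoma cells is assessed 72 h after pin-tool compound addition at 37 °C. Normalized responses across the concentration series yield fitted curves.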
MCF10A rerep: A quantitative high throughput screen for small molecules that induce DNA re-replication in MCF 10a normal breast cells. MCF 10A DNA re-replication, Hoechst nuclear intensity, 48 h. Potency, µM (titrated, usually from 46.1 µM), actives largely listed as activators. 350,000 tested, 2.9% active; also: nearly all actives have a fitted effect of over 50% in size
D3 antag: qHTS of D3 Dopamine Receptor Antagonist: qHTS. D(3) dopamine receptor (Homo sapiens), P35462. D3R cells, DiscoveRx beta-arrestin luminescence, antagonist mode; stronger effect = lower value. max response, negative = inhibition, %. 360,000 tested, 2.5% active; in the data active = max response below about -50%; inconclusive = no clear call, values can overlap the other calls
Target sequence (P35462 whole entry, looked up): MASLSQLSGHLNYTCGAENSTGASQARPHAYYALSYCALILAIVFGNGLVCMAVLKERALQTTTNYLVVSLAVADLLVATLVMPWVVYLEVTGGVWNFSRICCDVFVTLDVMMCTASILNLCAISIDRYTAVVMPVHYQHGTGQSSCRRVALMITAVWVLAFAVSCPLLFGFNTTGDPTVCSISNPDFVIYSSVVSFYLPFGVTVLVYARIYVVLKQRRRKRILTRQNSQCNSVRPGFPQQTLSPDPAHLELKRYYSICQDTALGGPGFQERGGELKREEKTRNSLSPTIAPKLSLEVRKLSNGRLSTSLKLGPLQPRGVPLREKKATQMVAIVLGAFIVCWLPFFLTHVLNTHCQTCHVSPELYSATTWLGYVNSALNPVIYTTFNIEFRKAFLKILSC
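Cells plated overnight at 1500 cells/well, then exposed to library compounds with dopamine controls for 90 minutes at 37 degrees C. DiscoveRx reagent added for 30–60 minutes at room temperature; luminescence read, quantitative HTS format.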
KB-V1 MDR tox: qHTS assay for MDR1-selective chemotherapeutics: Primary screen using the drug-selected MDR subline cells KB-V1; KB-V1 MDR cells viability, CellTiter-Glo, 72 h; Potency, µM (series often up to 46.1 µM), hits mostly cytotoxic; 400,000 tested, 3.4% active; AID 1347076, 2019; also: nearly all actives have a fitted effect of over 60% in size
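Potencies derive from concentration-effect curves fitted to normalized luminescence (CellTiter-Glo) of KB-V1 cells treated for 72 h at 37 degrees C in phenol-red-free DMEM containing 10% FBS.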
SW480 rerep: A quantitative high throughput screen for small molecules that induce DNA re-replication in SW480 colon adenocarcinoma cells | SW480 DNA re-replication, Hoechst DNA content imaging, 48 h | Potency, µM (highest dose often 46.1 µM), actives largely listed as activators | 340,000 tested, 1.8% active | AID 624297, 2012; also: nearly all actives have a fitted effect of over 55% in size
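250 cells/well; 23 nL cpd via pin tool; 48 hr, 37 C, 5% CO2; Hoechst 40 min; imager read of total nuclear intensity, ex 405/em 500-530 nm.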
DRD3 agonist: qHTS of D3 Dopamine Receptor Agonist: qHTS. 410,000 tested, 0.58% active. D3R DiscoveRx beta-arrestin cells, luminescence, 90 min. max activation, %; in the data active = max activation above about 30%
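Agonist mode: compounds and dopamine controls were applied to plated cells for 90 min at 37 degrees C after an overnight attachment at 1500 cells/well. Luminescent read-out followed 30 - 60 minutes at room temperature with DiscoveRx detection reagent.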
Large screens that a line does not name were inactive; ! = repeats disagree. Sampled rows, rich in hits. Any-hit rate of the full collection: about 8.9%. Unless noted, calls follow the shape of the dose curve; as a rule, active = well fitted curve in the direction sought with a large enough effect; inconclusive = small, poorly fitted or top-dose-only effect, or another doubt; inactive = no such curve, though single readings can be large; an effect the other way counts as inactive or inconclusive.

C[N+]1(C)CCC(OC(=O)C(c2ccccc2)c2ccccc2)CC1	D3 antag -59
C/C(=C\c1csc(C)n1)[C@@H]1C[C@@H]2O[C@]2(C)CCC[C@H](C)[C@H](O)[C@@H](C)C(=O)C(C)(C)[C@@H](O)CC(=O)O1	MCF10A rerep inconclusive, SW480 rerep inconclusive (no result: KB-3-1 tox, D3 antag, KB-V1 MDR tox)
c1ccc2[nH]c(CCNC3CCCCC3)nc2c1	D3 antag -53
CC(=O)OC1CC(OC2C(O)CC(OC3C(O)CC(OC4CCC5(C)C(CCC6C5CC(O)C5(C)C(C7=CC(=O)OC7)CCC65O)C4)OC3C)OC2C)OC(C)C1OC1OC(CO)C(O)C(O)C1O (configuration not stated)	KB-3-1 tox inconclusive, MCF10A rerep 0.18µM, KB-V1 MDR tox 0.92µM!, SW480 rerep 1.8µM
C[C@]12C/C(=C/O)C(=O)C[C@@H]1CC[C@@H]1[C@@H]2CC[C@@]2(C)[C@H]1CC[C@]2(C)O	MCF10A rerep inconclusive, SW480 rerep inconclusive (no result: KB-3-1 tox, D3 antag, KB-V1 MDR tox)
CCc1ccc(N2C(=O)NC(=O)/C(=C\c3cccn3CCOc3ccc(C(C)C)cc3)C2=O)cc1	KB-3-1 tox inconclusive, MCF10A rerep 7.3µM, KB-V1 MDR tox inconclusive, SW480 rerep inconclusive
COC(=O)C1=C(c2ccccc2OCc2ccccc2)C[C@@H]2CC[C@H]1N2C(=O)NCc1ccc(F)cc1	KB-3-1 tox 21µM, KB-V1 MDR tox 18µM, SW480 rerep inconclusive
CN(C)c1ccc(/C=C/[N+](=O)[O-])cc1	SW480 rerep inconclusive
O/N=C/c1c[nH]c2ccccc12	none
Cc1ccc2c(c1)[C@@H]1CN(C)CC[C@H]1N2	none (no result: KB-3-1 tox, D3 antag, KB-V1 MDR tox, DRD3 agonist)
N#Cc1ccccc1Cn1cc(C(=O)c2ccccc2F)c2ccccc21	KB-V1 MDR tox 2.3µM
CNCC(O)c1cc(OCc2ccccc2)c(OCc2ccccc2)cc1F (configuration not stated)	KB-3-1 tox inconclusive, KB-V1 MDR tox 18.4µM (no result: D3 antag, DRD3 agonist)
COC1CC2C=C(C)C=CC=CC(=O)NC(c3ccccc3)CC=CCCC(O)CC(=O)C2=C1O (configuration not stated)	KB-3-1 tox 5.8µM, D3 antag -85.2, KB-V1 MDR tox 5.8µM (no result: MCF10A rerep, SW480 rerep)
C#CCN[C@H](C)Cc1ccccc1	MCF10A rerep inconclusive, SW480 rerep 3.2µM
COc1cc2c(cc1OC)C(C1c3cc4c(cc3CCN1C)OCO4)OC2=O (configuration not stated)	none
O=C(N/N=C/c1c(O)n(CCC2=CCCCC2)c(=S)[nH]c1=O)c1ccccc1	MCF10A rerep inconclusive, D3 antag inconclusive, SW480 rerep inconclusive
COC(=O)C1=C(c2ccc(F)cc2F)C[C@@H]2CC[C@H]1N2C(=O)NCc1ccco1	D3 antag inconclusive, DRD3 agonist 41
O=[N+]([O-])c1ccc(N2CCCC2)c2ncccc12	KB-V1 MDR tox inconclusive
Cc1ccc(-c2nc(CN3C(=O)CN=C(c4ccccc4Cl)c4cc(Cl)ccc43)c(C)o2)cc1	KB-3-1 tox inconclusive, KB-V1 MDR tox inconclusive (no result: MCF10A rerep, D3 antag, SW480 rerep)
C=C1C(C)C2C(Cc3ccccc3)NC(=O)C23C(OC(C)=O)C=CC(C)(O)CC(C)CC=CC3C1O (configuration not stated)	KB-3-1 tox inconclusive, MCF10A rerep inconclusive, KB-V1 MDR tox inconclusive, SW480 rerep 3.7µM
COc1ccc([C@H]2CC(=O)C=C(c3ccc4c5c(cccc35)CC4)C2)cc1	MCF10A rerep inconclusive
Cn1c(=O)n(C)c2cc(CNCCc3ccccc3)ccc21	none (no result: MCF10A rerep, D3 antag, SW480 rerep)
